Active and inactive are the calls of the source.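 How the source made its calls: active means hit in primary screen, with calcium signal over 5 SD above buffer well mean in both duplicates; inactive means the rest.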

This assay in a line: calcium flux activation in mu-opioid HEK293 cells, confirmation, counter-screen for TRPC4 activator project, cell-based, HEK293 mu-opioid receptor line (AID 449723).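 Further: counter screen cells carry the mu-opioid receptor alone and lack TRPC4.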 On activation: reference of the scale not given here. The following applies: Fluo-4 calcium fluorescence, at 10 µM; stronger effect = higher value. For orientation: Calcium flux is commonly read through the fluorescence of an indicator in the cells.
For `COc1ccc(C(CCNCc2ccc(N(C)C)cc2)c2ccccc2)cc1` (configuration not stated), the result was inactive. Same read-out and setting: with `COc1ccc(C(=O)NNC(=S)NC(=O)c2cccs2)cc1` the entry was “inactive”.

Consider `Cc1cccc(C(=O)NC(=S)NNC(=O)Cc2ccccc2)c1`, for which the activation is 44.1% (active).

`COc1ccc(CC(=O)NCC(c2ccc(OC)cc2)N(C)C)cc1` (configuration not stated): the outcome was inactive. The same measure, in the same setting: then `COc1cccc(C(=O)NC2CCCN(C3Cc4ccccc4C3)C2)c1OC` (configuration not stated), with “inactive”; and `NC(=O)C1CCCN(CCc2ccccc2)C1` (configuration not stated), with “inactive”. For `CNC[C@H](Cc1ccccc1)NC[C@@H](Cc1cccc2ccccc12)NCCc1ccc(C)cc1`, the activation is 37.9% (active). Take `O=C(CC1C(=O)NCCN1Cc1cccc(Oc2ccccc2)c1)NCCc1ccccn1` (configuration not stated): the result was inactive. For the molecule `COc1ccccc1/C=C/CN1CCCC(CCC(=O)NCc2ccccc2F)C1` (configuration not stated), the outcome was inactive.

With `C=CCn1c(/N=C/c2ccc(N(C)C)cc2)nc2ccccc21`, the activation is 103% (active).

On to `Cc1oc(-c2ccccc2Cl)nc1CS(=O)CC(=O)NCCCN1CC(C)CC(C)C1` (configuration not stated), for which the result was inactive.

As for `COc1ccc(CN2CCC(N(CCc3ccccc3)Cc3ccccc3)CC2)c(OC)c1`, the result was inactive. As to `O=C(NC(=S)NNC(=O)c1ccccc1[N+](=O)[O-])c1ccc(Br)cc1`, the activation is 15.6% (active). As for `O=C(NC1CCN(Cc2ccccc2)CC1)C12CC3CC(CC(C3)C1)C2`, the result was inactive. The same measure, in the same setting: with `CCCN1CCN(C(=O)Cn2c(=O)oc3cc(S(=O)(=O)NCc4ccccc4)ccc32)CC1` the entry was “inactive”. In the case of `Cn1c2ccccc2c(=O)c2c(=O)n(C3CCCCC3)c(-c3ccco3)nc21`, the activation was 68.6% (active). As for `OCCC1CN(Cc2ccccc2-c2ccco2)CCN1Cc1ccccc1` (configuration not stated), the result was inactive.
